Test results reported in PubChem BioAssay AID1159580 (chemical genetic matrix, 2015).
Several values for one entry are separate records, joined by “and”; a condition that tells them apart may be missing. Identical values can stand only once. The whole screen tested about 5,500 compounds, of which about 2,000 (36%) were called active. Another 18% or so got no clear call; they are omitted. The list shows a part of the results. Unmarked numbers belong to inactive results. Rule as the data show it: active = normalized growth mostly below about 0.91 (no sharp cut-off); inconclusive = no clear call, values can overlap the other calls; inactive = mostly above about 0.92.

Test: chemical genetic growth profiling, strain panel (AID 1159580);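 also: tested at 20 µM; growth read once vehicle control cultures reached saturation at 30 °C; 1 = growth at the plate median or of vehicle wells; lower values mean less growth of the strain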
Details: growth OD
[1] = S. cerevisiae deletion strains, locus YAL013W, strain DEP1, stronger effect = lower value
[2] = S. cerevisiae deletion strains, locus YBR229C, strain ROT2, stronger effect = lower value
[3] = S. cerevisiae deletion strains, locus YDL101C, strain DUN1, stronger effect = lower value
[4] = S. cerevisiae deletion strains, locus YDR150W, strain NUM1, stronger effect = lower value
[5] = S. cerevisiae deletion strains, locus YEL061C, strain CIN8, stronger effect = lower value
[6] = S. cerevisiae deletion strains, locus YGR078C, strain PAC10, stronger effect = lower value
[7] = S. cerevisiae deletion strains, locus YHR030C, strain SLT2, stronger effect = lower value
[8] = S. cerevisiae deletion strains, locus YJR043C, strain POL32, stronger effect = lower value
[9] = S. cerevisiae deletion strains, locus YJR075W, strain HOC1, stronger effect = lower value
[10] = S. cerevisiae deletion strains, locus YKL190W, strain CNB1, stronger effect = lower value
[11] = S. cerevisiae deletion strains, locus YLR039C, strain RIC1, stronger effect = lower value
[12] = S. cerevisiae deletion strains, locus YLR262C, strain YPT6, stronger effect = lower value
[13] = S. cerevisiae deletion strains, locus YMR263W, strain SAP30, stronger effect = lower value
[14] = S. cerevisiae deletion strains, locus YMR307W, strain GAS1, stronger effect = lower value
[15] = S. cerevisiae deletion strains, locus YNL128W, strain TEP1, stronger effect = lower value
[16] = S. cerevisiae deletion strains, locus YNL153C, strain GIM3, stronger effect = lower value
[17] = S. cerevisiae deletion strains, locus YNL322C, strain KRE1, stronger effect = lower value
[18] = S. cerevisiae deletion strains, locus YPL055C, strain LGE1, stronger effect = lower value
[19] = S. cerevisiae deletion strains, locus YPL241C, strain CIN2, stronger effect = lower value
[20] = S. cerevisiae deletion strains, locus YAL040C, strain CLN3, stronger effect = lower value
[21] = S. cerevisiae deletion strains, locus YNL175C, strain NOP13, stronger effect = lower value
[22] = S. cerevisiae deletion strains, locus YNL197C, strain WHI3, stronger effect = lower value
[23] = S. cerevisiae deletion strains, locus YNL224C, strain SQS1, stronger effect = lower value
[24] = S. cerevisiae deletion strains, locus YOR083W, strain WHI5 (second series), stronger effect = lower value
[25] = S. cerevisiae deletion strains, locus YHR087W, strain rtc3, stronger effect = lower value
[26] = S. cerevisiae deletion strains, locus YLR058C, strain SHM2 (second series), stronger effect = lower value
[27] = S. cerevisiae deletion strains, locus YLR085C, strain ARP6, stronger effect = lower value
[28] = S. cerevisiae deletion strains, locus YML094W, strain GIM5, stronger effect = lower value
[29] = S. cerevisiae deletion strains, locus YMR219W, strain ESC1, stronger effect = lower value
[30] = S. cerevisiae deletion strains, locus YNL298W, strain CLA4 (second series), stronger effect = lower value
[31] = S. cerevisiae deletion strains, locus YNR030W, strain Alg12, stronger effect = lower value
[32] = S. cerevisiae deletion strains, locus YPR135W, strain CTF4, stronger effect = lower value

C=C(C)[C@@H]1[C@H]2OC(=O)[C@@H]1[C@]1(O)C[C@H]3O[C@]34C(=O)O[C@H]2[C@]14C
normalized growth [1]: 0.985
normalized growth (S. cerevisiae deletion strains, locus YBR021W, strain FUR4, stronger effect = lower value): 1.01
normalized growth [2]: 0.947
normalized growth (S. cerevisiae deletion strains, locus YCL029C, strain bik1, stronger effect = lower value): 0.997
normalized growth (S. cerevisiae deletion strains, locus YDL035C, strain GPR1, stronger effect = lower value): 0.987
normalized growth (S. cerevisiae deletion strains, locus YDL074C, strain BRE1, stronger effect = lower value): 1.02
normalized growth [3]: 0.98
normalized growth (S. cerevisiae deletion strains, locus YDL134C, strain PPH21, stronger effect = lower value): 0.988
normalized growth (S. cerevisiae deletion strains, locus YDL185W, strain tfp1, stronger effect = lower value): 1
normalized growth (S. cerevisiae deletion strains, locus YDL192W, strain arf1, stronger effect = lower value): 0.99
normalized growth (S. cerevisiae deletion strains, locus YDR101C, strain arx1, stronger effect = lower value): 1
normalized growth [4]: 0.971
normalized growth (S. cerevisiae deletion strains, locus YDR162C, strain NBP2, stronger effect = lower value): 0.987
normalized growth (S. cerevisiae deletion strains, locus YDR318W, strain mcm21, stronger effect = lower value): 1.01
normalized growth (S. cerevisiae deletion strains, locus YDR388W, stronger effect = lower value): 1.01
normalized growth (S. cerevisiae deletion strains, locus YDR502C, strain sam2, stronger effect = lower value): 0.994
normalized growth [5]: 0.987
normalized growth (S. cerevisiae deletion strains, locus YER110C, stronger effect = lower value): 0.973
normalized growth (S. cerevisiae deletion strains, locus YER155C, strain BEM2, stronger effect = lower value): 0.999
normalized growth (S. cerevisiae deletion strains, locus YER167W, strain BCK2, stronger effect = lower value): 1
normalized growth (S. cerevisiae deletion strains, locus YGL078C, strain dbp3, stronger effect = lower value): 0.994
normalized growth (S. cerevisiae deletion strains, locus YGL086W, strain mad1, stronger effect = lower value): 0.99
normalized growth (S. cerevisiae deletion strains, locus YGL248W, strain PDE1, stronger effect = lower value): 0.98
normalized growth [6]: 1.01
normalized growth (S. cerevisiae deletion strains, locus YGR135W, strain pre9, stronger effect = lower value): 1
normalized growth (S. cerevisiae deletion strains, locus YGR229C, strain SMI1, stronger effect = lower value): 1.01
normalized growth (S. cerevisiae deletion strains, locus YGR252W, strain gcn5, stronger effect = lower value): 0.95
normalized growth [7]: 0.996 and 1.03
normalized growth (S. cerevisiae deletion strains, locus YHR079C, strain IRE1 (second series), stronger effect = lower value): 1
normalized growth (S. cerevisiae deletion strains, locus YHR079C, strain IRE1, stronger effect = lower value): 0.993
normalized growth (S. cerevisiae deletion strains, locus YHR094C, strain hxt1, stronger effect = lower value): 0.996
normalized growth (S. cerevisiae deletion strains, locus YHR129C, strain ARP1, stronger effect = lower value): 1
normalized growth (S. cerevisiae deletion strains, locus YHR200W, strain rpn10, stronger effect = lower value): 1
normalized growth (S. cerevisiae deletion strains, locus YIL066C, strain RNR3, stronger effect = lower value): 0.97
normalized growth (S. cerevisiae deletion strains, locus YIL073C, strain SPO22, stronger effect = lower value): 0.982
normalized growth (S. cerevisiae deletion strains, locus YIL125W, strain kgd1, stronger effect = lower value): 0.99
normalized growth (S. cerevisiae deletion strains, locus YIR030C, strain dcg1, stronger effect = lower value): 0.99
normalized growth (S. cerevisiae deletion strains, locus YJL095W, strain BCK1, stronger effect = lower value): 1.02 and 0.989
normalized growth (S. cerevisiae deletion strains, locus YJL134W, strain LCB3, stronger effect = lower value): 0.984
normalized growth (S. cerevisiae deletion strains, locus YJL168C, strain set2, stronger effect = lower value): 1
normalized growth (S. cerevisiae deletion strains, locus YJL187C, strain SWE1 (second series), stronger effect = lower value): 0.986
normalized growth [8]: 1.02
normalized growth (S. cerevisiae deletion strains, locus YJR066W, strain TOR1, stronger effect = lower value): 0.962
normalized growth [9]: 1
normalized growth (S. cerevisiae deletion strains, locus YKL009W, strain mrt4, stronger effect = lower value): 0.96
normalized growth (S. cerevisiae deletion strains, locus YKL068W, stronger effect = lower value): 0.997
normalized growth (S. cerevisiae deletion strains, locus YKL085W, strain MDH1 (second series), stronger effect = lower value): 0.996
normalized growth (S. cerevisiae deletion strains, locus YKL085W, strain MDH1, stronger effect = lower value): 0.996
normalized growth [10]: 1
normalized growth (S. cerevisiae deletion strains, locus YKR001C, strain vps1, stronger effect = lower value): 1.01
normalized growth [11]: 0.972
normalized growth (S. cerevisiae deletion strains, locus YLR058C, strain SHM2, stronger effect = lower value): 0.964
normalized growth (S. cerevisiae deletion strains, locus YLR102C, strain apc9, stronger effect = lower value): 1
normalized growth (S. cerevisiae deletion strains, locus YLR113W, strain HOG1, stronger effect = lower value): 0.982
normalized growth [12]: 0.93
normalized growth (S. cerevisiae deletion strains, locus YLR268W, strain sec22, stronger effect = lower value): 1.07
normalized growth (S. cerevisiae deletion strains, locus YLR330W, strain CHS5, stronger effect = lower value): 0.983
normalized growth (S. cerevisiae deletion strains, locus YLR342W, strain FKS1 (second series), stronger effect = lower value): 1.01
normalized growth (S. cerevisiae deletion strains, locus YLR371W, strain rom2, stronger effect = lower value): 0.988
normalized growth (S. cerevisiae deletion strains, locus YLR418C, strain cdc73, stronger effect = lower value): 0.998
normalized growth (S. cerevisiae deletion strains, locus YML016C, strain PPZ1, stronger effect = lower value): 0.982
normalized growth (S. cerevisiae deletion strains, locus YML032C, strain rad52, stronger effect = lower value): 1.02
normalized growth (S. cerevisiae deletion strains, locus YML124C, strain tub3, stronger effect = lower value): 0.992
normalized growth (S. cerevisiae deletion strains, locus YMR078C, strain ctf18, stronger effect = lower value): 1
normalized growth (S. cerevisiae deletion strains, locus YMR223W, strain ubp8, stronger effect = lower value): 0.983
normalized growth [13]: 1.01
normalized growth [14]: 0.987
normalized growth (S. cerevisiae deletion strains, locus YNL067W, strain RPL9B, stronger effect = lower value): 1.02
normalized growth [15]: 0.976
normalized growth [16]: 0.998
normalized growth (S. cerevisiae deletion strains, locus YNL183C, strain NPR1, stronger effect = lower value): 0.954
normalized growth (S. cerevisiae deletion strains, locus YNL233W, strain BNI4, stronger effect = lower value): 1
normalized growth (S. cerevisiae deletion strains, locus YNL250W, strain rad50, stronger effect = lower value): 0.975
normalized growth (S. cerevisiae deletion strains, locus YNL271C, strain bni1, stronger effect = lower value): 1.01
normalized growth (S. cerevisiae deletion strains, locus YNL298W, strain CLA4, stronger effect = lower value): 0.999
normalized growth (S. cerevisiae deletion strains, locus YNL307C, strain MCK1, stronger effect = lower value): 0.987
normalized growth [17]: 0.994
normalized growth (S. cerevisiae deletion strains, locus YNR052C, strain pop2, stronger effect = lower value): 1
normalized growth (S. cerevisiae deletion strains, locus YOL006C, strain TOP1, stronger effect = lower value): 1.03
normalized growth (S. cerevisiae deletion strains, locus YOL012C, strain htz1): 0.801
normalized growth (S. cerevisiae deletion strains, locus YOL147C, strain pex11, stronger effect = lower value): 0.991
normalized growth (S. cerevisiae deletion strains, locus YOR061W, strain CKA2, stronger effect = lower value): 0.976
normalized growth (S. cerevisiae deletion strains, locus YOR069W, strain VPS5, stronger effect = lower value): 0.98
normalized growth (S. cerevisiae deletion strains, locus YOR136W, strain idh2, stronger effect = lower value): 0.986
normalized growth (S. cerevisiae deletion strains, locus YOR144C, strain elg1, stronger effect = lower value): 0.997
normalized growth (S. cerevisiae deletion strains, locus YOR184W, strain ser1, stronger effect = lower value): 0.985
normalized growth (S. cerevisiae deletion strains, locus YOR231W, strain MKK1, stronger effect = lower value): 1.02
normalized growth (S. cerevisiae deletion strains, locus YOR316C, strain cot1, stronger effect = lower value): 0.995
normalized growth [18]: 0.978
normalized growth [19]: 0.994
normalized growth (S. cerevisiae deletion strains, locus YPL256C, strain CLN2, stronger effect = lower value): 1.05
normalized growth (S. cerevisiae deletion strains, locus YPR119W, strain clb2, stronger effect = lower value): 0.991
normalized growth (S. cerevisiae deletion strains, locus YPR141C, strain kar3, stronger effect = lower value): 0.981
normalized growth (S. cerevisiae deletion strains, locus YPR163C, strain tif3, stronger effect = lower value): 1
normalized growth (S. cerevisiae deletion strains, locus YPR167C, strain met16, stronger effect = lower value): 1
normalized growth (S. cerevisiae deletion strains, strain wtn01, stronger effect = lower value): 1.02
normalized growth (S. cerevisiae strains, strain wild type, stronger effect = lower value): 0.981

CC(C)(O)C1C2OC(=O)C1C1(O)CC3OC34C(=O)OC2C14C (stereo not given) (tested in a mixture with another compound)
normalized growth [20]: 0.454 (active)
normalized growth (S. cerevisiae deletion strains, locus YCL061C, strain MRC1 (second series), stronger effect = lower value): 1.01
normalized growth (S. cerevisiae deletion strains, locus YDR363W, strain ESC2, stronger effect = lower value): 0.969
normalized growth [14]: 0.983
normalized growth [21]: 0.537 (active)
normalized growth [22]: 1
normalized growth [23]: 1
normalized growth [24]: 0.502 (active)

Ic1ccc(I)s1
normalized growth [1]: 1.03
normalized growth [2]: 1
normalized growth (S. cerevisiae deletion strains, locus YCL061C, strain MRC1, stronger effect = lower value): 1.03
normalized growth [3]: 1.01
normalized growth [4]: 1.02
normalized growth [5]: 1.04
normalized growth [6]: 1.02
normalized growth [7]: 1.22
normalized growth [25]: 1
normalized growth (S. cerevisiae deletion strains, locus YJL187C, strain SWE1, stronger effect = lower value): 1.01
normalized growth [8]: 1.04
normalized growth [9]: 1.02
normalized growth [10]: 1.01
normalized growth [11]: 1.18
normalized growth [26]: 0.999
normalized growth [27]: 1.01
normalized growth [12]: 1.16
normalized growth [28]: 1.02
normalized growth [29]: 1.01
normalized growth [13]: 1
normalized growth [14]: 1.12
normalized growth [15]: 1
normalized growth [16]: 1.01
normalized growth [30]: 1.04
normalized growth [17]: 1.01
normalized growth [31]: 1.04
normalized growth [18]: 1.03
normalized growth [19]: 1.06
normalized growth [32]: 1.11

O=C1O/C(=C/Br)CCC1c1cccc2ccccc12 (stereo not given)
normalized growth [1]: 0.952
normalized growth [20]: 1
normalized growth (S. cerevisiae deletion strains, locus YER002W, strain NOP16, stronger effect = lower value): 1.01
normalized growth [13]: 0.989
normalized growth [16]: 0.6 (active)
normalized growth [21]: 0.61 (active)
normalized growth [22]: 0.947
normalized growth [23]: 0.771 (active)
normalized growth [24]: 0.775 (active)
normalized growth [18]: 0.922
normalized growth [19]: 0.998

COc1cccc(OC)c1C(C)(O)C(OC)OC (stereo not given)
normalized growth [1]: 0.996
normalized growth [2]: 0.989
normalized growth [3]: 0.999
normalized growth [4]: 1.02
normalized growth [5]: 1.01
normalized growth [6]: 1
normalized growth [7]: 1.05
normalized growth [25]: 1.03
normalized growth [8]: 1.01
normalized growth [9]: 1
normalized growth [11]: 1.02
normalized growth [26]: 1.02
normalized growth [27]: 1.03
normalized growth [12]: 1.01
normalized growth [28]: 0.997
normalized growth [29]: 1
normalized growth [13]: 0.941
normalized growth [14]: 0.98
normalized growth [16]: 0.994
normalized growth [30]: 1.05
normalized growth [17]: 1.01
normalized growth [31]: 1.02
normalized growth [18]: 1.03
normalized growth [19]: 1.02
normalized growth [32]: 1.09
